Out of some 410,000 compounds screened, about 18,000 (4.4%) were called active. Another 7% or so got no clear call; they are omitted. The sample holds actives, similar compounds and a random draw of the others, so the mix is not that of the screen. Unmarked numbers belong to inactive results. Rule as the data show it: active = activity change below about -60%; inconclusive = no clear call, values can overlap the other calls; inactive = above about -39%.
Assay: qHTS Assay for inhibitors of the human cytomegalovirus (HCMV)
Details: HFF cells, HCMV-luciferase reporter, 72 h; at 57.5 µM; active compounds read low
Procedure, shortened: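 Human foreskin fibroblasts infected with luciferase-reporter HCMV at MOI 1 PFU/cell, compounds at two doses. Luciferase measured 72 h post infection; normalized to buffer-only basal and Salinomycin (10uM) controls.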
% is scaled to controls: 0 for no effect and ±100 for the full control effect.

SMILES	activity change, negative = inhibition
OCCN1CCN(C(=S)c2ccc(-c3ccccc3)cc2)CC1	-79.4% (active)
O=C(CCSc1ccccc1)N1CCN(c2ccccc2F)CC1	72.3%
COc1ccc(Cc2nnc(SC)[nH]c2=O)cc1	-30.1%
Cc1cc(C)c(SCCc2ccncc2)c(C)c1	-63.8% (active)
CCN(CC(=O)NC(=O)NCc1ccccc1)Cc1nc2ccccc2c(=O)[nH]1	5.98%
CCOc1ccccc1CN1CCN(C2CCC2)CC1CCO (stereo unspecified)	-93.5% (active)
Cc1ccc(-c2cc(-c3coc4ccccc4c3=O)c3c(n2)-c2cc(Cl)ccc2OC3)cc1	21.6%
O=C(CSc1cccc[n+]1[O-])NCCCc1ccccc1	-39.5%
Cc1cc(C)c(NC(=O)c2cc3sc(Cl)cc3n2C)c(C)c1	-0.202%
CC1(C)N=C(SCc2ccccc2Cl)c2ccccc2N1	5.15%
O=C(Nc1ccc2nc(SCC(=O)N3CCc4ccccc43)sc2c1)c1ccccc1F	26.3%
O=c1nc(N/N=C/c2ccco2)cn[nH]1	-3.52%
O=C(Nc1ccc2ccccc2c1)Nc1ccc2snnc2c1	-97.2% (active)
CCOc1ccc(-n2c(C)nc3c(cnn3-c3ccc(C)cc3)c2=O)cc1	-26.3%
COc1ccc(NC(=O)C(c2ccccc2)N2Cc3ccccc3C2=O)cc1 (stereo unspecified)	-2.09%
Fc1ccccc1/C=N/Nc1cc(N2CCCCC2)ncn1	76.3%
C=Cc1ccc(C(=O)N2CCCC(CCC(=O)N3CCN(c4ccccn4)CC3)C2)cc1 (stereo unspecified)	-64.7% (active)
COc1ccc(OCCn2cc(C(=O)C3CCCCC3)c3ccccc32)cc1	-16.3%
COc1ccc(Cc2n[nH]c(=S)n2NC(=O)Nc2ccc(C)cc2)cc1	4.71%
CCOC1=C2[C@@H](CN(S(=O)(=O)c3ccc(C)cc3)[C@H]2c2ccccc2F)[C@H]2C(=O)N(Cc3ccccc3)C(=O)[C@H]2C1	-19.7%
